According to the supplement of paper PMC11732987, “Enantioselective OTUD7B fragment discovery through chemoproteomics screening and high-throughput optimisation” (Communications Chemistry, 2025):

How the values were obtained:
Assay in all cases: log2 ratio of Biotin-Ahx-Ub-VS probe labelling (fragment/DMSO); higher = less target engagement (more negative = stronger competition), active = hit call of the paper (q ≤ 0.05, log2 ratio ≤ -1)
Conditions in all cases: compound concentration: 200 uM; treatment time: 3 h
USP34 = USP34 (UniProt Q70CQ2)
Sequence of USP34 (Q70CQ2 whole entry, the tested form may be a part): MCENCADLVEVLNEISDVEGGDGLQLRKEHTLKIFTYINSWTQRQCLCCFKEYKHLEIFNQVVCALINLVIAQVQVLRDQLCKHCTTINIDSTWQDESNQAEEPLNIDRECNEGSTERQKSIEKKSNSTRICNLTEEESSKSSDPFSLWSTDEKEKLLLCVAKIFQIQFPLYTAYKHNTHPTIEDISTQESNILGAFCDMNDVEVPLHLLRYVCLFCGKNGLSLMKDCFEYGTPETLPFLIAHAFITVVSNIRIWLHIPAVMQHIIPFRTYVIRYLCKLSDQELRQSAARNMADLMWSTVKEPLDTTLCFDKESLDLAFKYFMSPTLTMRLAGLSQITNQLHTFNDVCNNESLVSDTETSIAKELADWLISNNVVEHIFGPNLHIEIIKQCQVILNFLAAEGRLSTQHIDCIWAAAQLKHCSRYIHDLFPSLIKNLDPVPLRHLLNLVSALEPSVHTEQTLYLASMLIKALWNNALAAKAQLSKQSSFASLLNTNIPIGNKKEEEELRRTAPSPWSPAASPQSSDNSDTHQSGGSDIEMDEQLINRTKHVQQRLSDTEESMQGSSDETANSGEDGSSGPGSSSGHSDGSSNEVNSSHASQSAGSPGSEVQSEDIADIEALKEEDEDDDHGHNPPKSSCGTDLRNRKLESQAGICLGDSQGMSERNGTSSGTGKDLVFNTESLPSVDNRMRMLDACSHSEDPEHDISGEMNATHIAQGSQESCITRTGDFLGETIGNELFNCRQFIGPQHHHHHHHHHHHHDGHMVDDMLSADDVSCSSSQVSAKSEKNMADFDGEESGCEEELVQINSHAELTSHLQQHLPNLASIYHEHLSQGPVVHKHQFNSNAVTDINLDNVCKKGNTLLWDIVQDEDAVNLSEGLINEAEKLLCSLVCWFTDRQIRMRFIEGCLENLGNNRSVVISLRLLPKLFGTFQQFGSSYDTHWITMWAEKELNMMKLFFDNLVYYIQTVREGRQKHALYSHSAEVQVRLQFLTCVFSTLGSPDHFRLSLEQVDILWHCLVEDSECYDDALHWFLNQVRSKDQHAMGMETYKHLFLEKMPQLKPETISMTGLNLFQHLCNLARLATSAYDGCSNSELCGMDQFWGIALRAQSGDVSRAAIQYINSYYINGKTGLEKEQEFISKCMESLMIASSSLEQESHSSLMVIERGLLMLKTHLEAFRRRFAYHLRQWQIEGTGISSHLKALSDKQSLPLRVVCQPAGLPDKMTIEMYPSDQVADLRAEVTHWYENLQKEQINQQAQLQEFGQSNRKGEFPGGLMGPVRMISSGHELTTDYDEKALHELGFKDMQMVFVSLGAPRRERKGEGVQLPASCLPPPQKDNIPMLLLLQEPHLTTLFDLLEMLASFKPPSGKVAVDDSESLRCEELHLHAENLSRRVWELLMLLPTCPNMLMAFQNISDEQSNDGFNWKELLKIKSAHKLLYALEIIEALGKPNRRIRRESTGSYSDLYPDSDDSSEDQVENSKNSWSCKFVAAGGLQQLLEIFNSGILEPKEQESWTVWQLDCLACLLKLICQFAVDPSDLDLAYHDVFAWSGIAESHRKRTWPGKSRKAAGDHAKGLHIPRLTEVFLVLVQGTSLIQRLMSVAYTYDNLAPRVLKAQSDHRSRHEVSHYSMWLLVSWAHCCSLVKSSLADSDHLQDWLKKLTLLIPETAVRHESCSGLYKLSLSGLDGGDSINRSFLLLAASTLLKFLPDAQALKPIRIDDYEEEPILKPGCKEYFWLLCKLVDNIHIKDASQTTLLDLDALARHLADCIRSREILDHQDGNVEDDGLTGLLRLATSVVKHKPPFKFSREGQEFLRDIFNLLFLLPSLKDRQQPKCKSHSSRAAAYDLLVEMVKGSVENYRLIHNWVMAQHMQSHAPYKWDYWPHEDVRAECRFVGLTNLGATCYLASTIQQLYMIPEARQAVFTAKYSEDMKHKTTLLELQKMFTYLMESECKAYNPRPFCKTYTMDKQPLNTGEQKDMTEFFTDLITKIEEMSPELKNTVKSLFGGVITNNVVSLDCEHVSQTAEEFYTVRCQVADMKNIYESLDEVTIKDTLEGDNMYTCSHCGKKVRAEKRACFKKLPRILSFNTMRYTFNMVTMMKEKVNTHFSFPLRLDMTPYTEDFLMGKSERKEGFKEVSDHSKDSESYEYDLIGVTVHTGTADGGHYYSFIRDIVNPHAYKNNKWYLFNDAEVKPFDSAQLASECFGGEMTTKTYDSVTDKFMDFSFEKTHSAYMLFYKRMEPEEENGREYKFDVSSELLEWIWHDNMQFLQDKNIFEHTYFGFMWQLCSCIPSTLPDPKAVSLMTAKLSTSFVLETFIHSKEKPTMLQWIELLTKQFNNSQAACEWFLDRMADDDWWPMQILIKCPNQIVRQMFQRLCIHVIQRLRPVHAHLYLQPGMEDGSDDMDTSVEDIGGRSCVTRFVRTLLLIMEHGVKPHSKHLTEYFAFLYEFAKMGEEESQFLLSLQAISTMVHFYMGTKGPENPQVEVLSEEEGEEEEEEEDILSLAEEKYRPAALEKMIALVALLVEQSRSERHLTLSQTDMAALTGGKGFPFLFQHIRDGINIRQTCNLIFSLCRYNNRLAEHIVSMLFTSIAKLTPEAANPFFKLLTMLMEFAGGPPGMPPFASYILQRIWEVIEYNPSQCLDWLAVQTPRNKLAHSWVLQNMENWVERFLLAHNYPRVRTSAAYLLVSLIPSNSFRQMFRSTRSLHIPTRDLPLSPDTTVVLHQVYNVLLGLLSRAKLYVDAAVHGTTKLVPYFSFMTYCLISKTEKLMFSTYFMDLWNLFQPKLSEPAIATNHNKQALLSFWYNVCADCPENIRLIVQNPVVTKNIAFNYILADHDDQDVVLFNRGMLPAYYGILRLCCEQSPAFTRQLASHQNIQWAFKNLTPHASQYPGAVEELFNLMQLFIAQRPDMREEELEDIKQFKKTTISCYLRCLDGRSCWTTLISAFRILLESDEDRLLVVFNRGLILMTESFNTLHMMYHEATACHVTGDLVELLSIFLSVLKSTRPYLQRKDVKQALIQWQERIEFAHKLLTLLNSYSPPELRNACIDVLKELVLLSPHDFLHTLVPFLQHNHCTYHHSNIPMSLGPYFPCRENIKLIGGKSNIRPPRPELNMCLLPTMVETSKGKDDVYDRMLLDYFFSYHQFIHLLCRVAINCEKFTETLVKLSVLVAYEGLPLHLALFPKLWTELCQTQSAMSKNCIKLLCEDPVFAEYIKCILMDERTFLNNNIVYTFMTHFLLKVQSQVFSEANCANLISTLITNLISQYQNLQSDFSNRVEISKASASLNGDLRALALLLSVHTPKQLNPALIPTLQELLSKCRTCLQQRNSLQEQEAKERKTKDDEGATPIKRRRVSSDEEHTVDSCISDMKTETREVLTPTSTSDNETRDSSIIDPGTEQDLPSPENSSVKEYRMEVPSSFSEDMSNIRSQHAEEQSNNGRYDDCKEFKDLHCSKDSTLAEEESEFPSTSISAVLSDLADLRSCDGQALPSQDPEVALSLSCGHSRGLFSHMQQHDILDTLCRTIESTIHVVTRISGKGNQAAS
Outline: (§1)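 The table lists average log2 ratios of fragment over vehicle, from an unpaired t-test on global-median-normalised Spectronaut label-free quantities. Proteins with ≥2 unique peptides were used. Samples were HEK293T lysate (495 µg) treated in triplicate with fragment at 200 µM or vehicle for 3 h, then with Biotin-Ahx-Ub-VS (0.5 µM final) for 1 h, with labelled DUBs NeutrAvidin-enriched and run by diaPASEF LC-MS/MS.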

USP36 = target: T1, USP36 (UniProt Q9P275)
T1 sequence (whole entry): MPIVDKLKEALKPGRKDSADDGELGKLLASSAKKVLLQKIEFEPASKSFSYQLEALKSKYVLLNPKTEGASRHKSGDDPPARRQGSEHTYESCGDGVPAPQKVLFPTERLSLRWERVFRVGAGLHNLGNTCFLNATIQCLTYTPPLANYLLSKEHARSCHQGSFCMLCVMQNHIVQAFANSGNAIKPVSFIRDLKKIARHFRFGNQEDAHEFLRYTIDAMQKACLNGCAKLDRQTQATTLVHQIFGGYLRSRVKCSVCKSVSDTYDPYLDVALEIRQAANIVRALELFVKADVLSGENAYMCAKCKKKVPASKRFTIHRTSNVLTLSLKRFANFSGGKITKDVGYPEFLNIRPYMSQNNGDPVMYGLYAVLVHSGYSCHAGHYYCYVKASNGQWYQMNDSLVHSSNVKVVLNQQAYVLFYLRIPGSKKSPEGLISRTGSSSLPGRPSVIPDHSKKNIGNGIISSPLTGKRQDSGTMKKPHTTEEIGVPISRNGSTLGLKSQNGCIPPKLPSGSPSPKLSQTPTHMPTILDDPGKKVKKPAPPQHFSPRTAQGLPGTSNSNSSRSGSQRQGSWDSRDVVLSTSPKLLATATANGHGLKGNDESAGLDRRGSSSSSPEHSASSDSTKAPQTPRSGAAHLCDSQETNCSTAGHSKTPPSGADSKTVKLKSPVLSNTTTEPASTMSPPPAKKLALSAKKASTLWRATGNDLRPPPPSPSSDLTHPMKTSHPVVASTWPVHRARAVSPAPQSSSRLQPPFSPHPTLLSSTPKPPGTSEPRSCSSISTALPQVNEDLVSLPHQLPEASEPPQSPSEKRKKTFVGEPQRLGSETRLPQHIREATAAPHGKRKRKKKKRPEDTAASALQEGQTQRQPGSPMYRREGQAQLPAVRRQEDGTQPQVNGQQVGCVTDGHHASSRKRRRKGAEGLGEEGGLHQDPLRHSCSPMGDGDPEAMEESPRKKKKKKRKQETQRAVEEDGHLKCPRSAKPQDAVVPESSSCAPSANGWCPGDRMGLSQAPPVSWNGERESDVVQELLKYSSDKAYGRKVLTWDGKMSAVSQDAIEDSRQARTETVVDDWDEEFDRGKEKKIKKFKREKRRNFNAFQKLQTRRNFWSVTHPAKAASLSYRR
Outline: as §1

USP38 = target: T2, USP38 (UniProt Q8NB14)
T2 sequence (whole entry): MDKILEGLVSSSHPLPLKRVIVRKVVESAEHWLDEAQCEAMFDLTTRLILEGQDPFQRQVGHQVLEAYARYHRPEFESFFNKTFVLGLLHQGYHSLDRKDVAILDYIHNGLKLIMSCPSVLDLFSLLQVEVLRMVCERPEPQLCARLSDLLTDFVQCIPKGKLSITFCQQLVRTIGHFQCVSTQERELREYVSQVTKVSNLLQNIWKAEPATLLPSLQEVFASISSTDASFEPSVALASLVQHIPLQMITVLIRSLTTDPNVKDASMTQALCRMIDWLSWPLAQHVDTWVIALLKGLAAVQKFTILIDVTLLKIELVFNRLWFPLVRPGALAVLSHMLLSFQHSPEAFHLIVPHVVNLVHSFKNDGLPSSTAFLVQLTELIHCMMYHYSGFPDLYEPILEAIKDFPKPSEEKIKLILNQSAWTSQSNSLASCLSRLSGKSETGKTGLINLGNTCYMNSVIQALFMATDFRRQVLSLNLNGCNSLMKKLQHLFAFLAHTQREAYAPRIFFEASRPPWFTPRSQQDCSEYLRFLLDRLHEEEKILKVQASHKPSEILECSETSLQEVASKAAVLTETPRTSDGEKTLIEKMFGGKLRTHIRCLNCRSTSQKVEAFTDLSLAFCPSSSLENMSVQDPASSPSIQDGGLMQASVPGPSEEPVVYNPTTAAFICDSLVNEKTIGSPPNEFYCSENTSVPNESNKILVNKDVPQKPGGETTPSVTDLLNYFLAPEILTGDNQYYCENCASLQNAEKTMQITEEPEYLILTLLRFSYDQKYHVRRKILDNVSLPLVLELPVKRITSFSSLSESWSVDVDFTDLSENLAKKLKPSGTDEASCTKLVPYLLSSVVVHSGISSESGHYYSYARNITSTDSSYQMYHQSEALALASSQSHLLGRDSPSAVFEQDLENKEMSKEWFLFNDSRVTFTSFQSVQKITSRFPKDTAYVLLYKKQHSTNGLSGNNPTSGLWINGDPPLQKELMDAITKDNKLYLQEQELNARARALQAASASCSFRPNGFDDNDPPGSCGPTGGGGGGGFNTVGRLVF
Outline: as §1

USP39 = target: T3, USP39 (UniProt Q53GS9)
T3 sequence (whole entry): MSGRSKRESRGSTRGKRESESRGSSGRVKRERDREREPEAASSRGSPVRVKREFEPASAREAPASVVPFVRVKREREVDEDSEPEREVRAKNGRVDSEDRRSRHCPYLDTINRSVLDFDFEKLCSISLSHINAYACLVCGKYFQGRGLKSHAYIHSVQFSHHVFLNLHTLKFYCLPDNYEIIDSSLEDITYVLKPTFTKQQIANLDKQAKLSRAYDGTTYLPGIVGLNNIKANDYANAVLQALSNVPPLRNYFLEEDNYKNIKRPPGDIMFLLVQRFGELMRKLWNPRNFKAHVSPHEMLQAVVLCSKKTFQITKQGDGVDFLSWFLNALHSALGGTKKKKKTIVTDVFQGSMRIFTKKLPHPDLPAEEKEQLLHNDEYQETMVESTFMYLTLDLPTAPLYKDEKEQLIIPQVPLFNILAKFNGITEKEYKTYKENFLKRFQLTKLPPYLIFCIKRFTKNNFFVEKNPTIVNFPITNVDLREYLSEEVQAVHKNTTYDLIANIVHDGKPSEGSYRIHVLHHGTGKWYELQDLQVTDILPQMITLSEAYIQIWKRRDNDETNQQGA
Outline: as §1

USP4 = target: T4, USP4 (UniProt Q13107)
T4 sequence (whole entry): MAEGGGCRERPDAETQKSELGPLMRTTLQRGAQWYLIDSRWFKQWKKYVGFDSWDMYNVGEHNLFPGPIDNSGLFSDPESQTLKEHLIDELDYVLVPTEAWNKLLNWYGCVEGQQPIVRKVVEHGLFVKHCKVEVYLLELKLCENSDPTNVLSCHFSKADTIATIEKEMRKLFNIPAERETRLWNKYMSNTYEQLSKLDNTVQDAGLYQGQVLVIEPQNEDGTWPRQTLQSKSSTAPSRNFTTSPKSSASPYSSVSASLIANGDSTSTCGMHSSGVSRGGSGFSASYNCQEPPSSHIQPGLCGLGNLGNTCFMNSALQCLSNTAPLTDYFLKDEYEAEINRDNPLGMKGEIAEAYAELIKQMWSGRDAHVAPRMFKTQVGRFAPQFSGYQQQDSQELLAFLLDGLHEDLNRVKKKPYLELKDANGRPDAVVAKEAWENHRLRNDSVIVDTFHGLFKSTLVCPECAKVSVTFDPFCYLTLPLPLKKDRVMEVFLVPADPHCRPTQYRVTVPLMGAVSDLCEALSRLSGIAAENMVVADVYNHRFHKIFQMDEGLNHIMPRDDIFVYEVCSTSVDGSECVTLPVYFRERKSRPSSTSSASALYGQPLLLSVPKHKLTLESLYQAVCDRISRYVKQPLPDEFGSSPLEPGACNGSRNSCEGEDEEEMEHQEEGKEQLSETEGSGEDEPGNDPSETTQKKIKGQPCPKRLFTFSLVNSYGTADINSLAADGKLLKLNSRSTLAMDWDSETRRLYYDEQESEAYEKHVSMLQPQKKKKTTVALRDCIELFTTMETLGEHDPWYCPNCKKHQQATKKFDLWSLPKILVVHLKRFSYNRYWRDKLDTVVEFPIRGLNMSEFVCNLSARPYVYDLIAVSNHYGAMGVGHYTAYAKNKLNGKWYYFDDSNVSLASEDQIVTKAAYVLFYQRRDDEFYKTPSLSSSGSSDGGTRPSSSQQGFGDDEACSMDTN
Outline: as §1

Measured: log2 ratio of Biotin-Ahx-Ub-VS probe labelling

Cc1cccc(C)c1NC(=O)CCl
inactive: USP34 -0.0998 | USP36 -0.33 | USP38 -0.0307 | USP39 0.204 | USP4 -0.132
